Measurements from the supplement of paper PMC10498489.
Screen size: about 2,300 compounds; about 330 (14%) showed activity. These entries were drawn from the full list. Values without a mark were called inactive.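 The calls were made as follows: active = median modified Z-score above 1.96; inactive = 1.96 or below.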

test system: HepG2 Srxn1-GFP reporter cells (+30 nM CDDO-Me); assay: Srxn1-GFP intensity median modified Z-score relative to plate median; higher = stronger NRF2 / oxidative stress reporter activation, active = hit call of the paper; conditions: 10 µM; exposure time: 24h
Method in brief: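 Compound at 10 μM was applied with an NRF2 activator at 30 nM to HepG2 Srxn1-GFP BAC reporter cells for 24 h, in DMSO at no more than 0.1%, using three replicate 96-well plates seeded at 20,000 cells per well. Fixed, Hoechst-stained cells were imaged confocally and cytoplasmic GFP was scored for each cell, with images under 100 cells left out. The figure reported is the replicate median of the per-plate modified Z-score of GFP intensity. Scaling relied on 1.4826 × median absolute deviation.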

Row | Structure (SMILES) | Srxn1-GFP intensity median modified Z-score
1 | O=c1[nH]c(O)cn1/N=C/c1ccc([N+](=O)[O-])o1 [euspeclibcmpd209] | 0.292
2 | CCCCc1oc2ccccc2c1C(=O)c1cc(I)c(OCCN(CC)CC)c(I)c1 [euspeclibcmpd976] | -0.752
3 | N=c1[nH]c(N)ccc1N=Nc1ccccc1 [euspeclibcmpd230] | 0.85
4 | CN[C@@H]1C(OC2[C@H](O[C@H]3[C@H](O)[C@@H](O)[C@H](N=C(N)N)[C@@H](O)[C@@H]3N=C(N)N)OC(C)[C@]2(O)CO)OC(CO)C(O)C1O (some centres not stated) [euspeclibcmpd500] | 0.194
5 | COc1cc(-c2coc3cc(OCc4ccccc4)c(OC)c(O)c3c2=O)cc(OCc2ccccc2)c1OC [euspeclibcmpd1942] | -0.32
6 | CC(C)c1ccc2oc3[nH]c(=N)c(C(=O)O)cc3c(=O)c2c1 [euspeclibcmpd492] | 1.12
7 | C[C@]12CCC3c4ccc(O)cc4CCC3C1CC[C@@H]2O (some centres not stated) [euspeclibcmpd115] | -0.23
8 | O=C(CCCl)NCCc1ccccc1 [euspeclibcmpd2364] | 0.0303
9 | CS(=O)(=O)OCCCCOS(C)(=O)=O [euspeclibcmpd40] | 1.41
10 | O=C(NCCN1CCOCC1)NC(=O)c1ccc(Cl)cc1 | 1.77
11 | COC(=O)NN=Cc1c[n+]([O-])c2ccccc2[n+]1[O-] [euspeclibcmpd737] | 0.066
12 | Oc1c(I)cc(Cl)c2cccnc12 [euspeclibcmpd705] | 2.87 (active)
13 | CC1(C)OC2CC3C4CC(F)=C5CC(=O)CCC5(C)C4C(O)CC3(C)C2(C(=O)CO)O1 (configuration not stated) [euspeclibcmpd1953] | -0.815
14 | O=C(O)c1cccnc1 [euspeclibcmpd2043] | -0.519
15 | O=C(Nc1ccccc1Cl)C1=NN(C2CCS(=O)(=O)C2)C(=O)CC1 (configuration not stated) | 1.26
16 | Cc1cc(=O)oc2cc(O)ccc12 [euspeclibcmpd929] | 0.128
17 | CC(C)COCC(CN(Cc1ccccc1)c1ccccc1)N1CCCC1 (configuration not stated) [euspeclibcmpd972] | -0.387
18 | O=C(O)C1=CC(=C(c2ccc(O)c(C(=O)O)c2)c2ccc(O)c(C(=O)O)c2)C=CC1=O [euspeclibcmpd1741] | -0.835
19 | CCn1c(O)c(-c2ccccc2)[nH]c1=O [euspeclibcmpd780] | -0.504
20 | Oc1ccc(O)cc1 [euspeclibcmpd672] | 0.74
21 | O=C(Nc1cc(Cl)cc(Cl)c1O)c1c(O)c(Cl)cc(Cl)c1Cl [euspeclibcmpd2236] | 4.91 (active)
22 | Cc1cccc(Nc2ccccc2C(=O)OCC#N)c1C | 0.491
23 | Cc1c(C)c(O)c(C(=CCCCCC(=O)O)c2ccccc2)c(C)c1O [euspeclibcmpd470] | -0.366
24 | O=[N+]([O-])c1cccc2c[nH]nc12 [euspeclibcmpd1788] | -0.00617

Row | Structure (SMILES) | Srxn1-GFP intensity median modified Z-score
25 | CCOc1ccc2[nH]c3cc(N)ccc3c(=N)c2c1 [euspeclibcmpd1203] | 63.5 (active)
26 | N=C(N)NC(=O)c1nc(Cl)c(=N)[nH]c1N [euspeclibcmpd18] | 1.07
27 | COc1c(-c2coc3cc4c(cc3c2=O)CC(OC(C)=O)C(C)(C)O4)ccc2c1C=CC(C)(C)O2 (configuration not stated) [euspeclibcmpd1654] | 13.6 (active)
28 | CC(C)=CCC/C(C)=C/CC/C(C)=C/CC/C(C)=C/CC/C(C)=C/CC/C(C)=C/CC/C(C)=C/CC/C(C)=C/CC/C(C)=C/CO [euspeclibcmpd1640] | -0.00439
29 | COC(=O)C[C@H]1C(C)(C)[C@@H](OC(C)=O)C2CC3=C4CC(=O)O[C@@H](c5ccoc5)[C@]4(C)CCC3[C@@]1(C)C2=O (some centres not stated) [euspeclibcmpd1559] | 0.833
30 | CON=C(C(=O)NC1C(=O)N2C(C(=O)OCOC(=O)C(C)(C)C)=C(/C=C\c3scnc3C)CSC12)c1csc(=N)[nH]1 (configuration not stated) [euspeclibcmpd753] | 0.022
31 | COc1ccc2[nH]cc(CCNC(C)=O)c2c1 [euspeclibcmpd1720] | -0.164
32 | CN(C)CCCOc1nn(Cc2ccccc2)c2ccccc12 [euspeclibcmpd892] | -0.182
33 | CC(=O)Oc1ccccc1C(=O)N=c1[nH]cc([N+](=O)[O-])s1 [euspeclibcmpd615] | 2.79 (active)
34 | COc1c(O)c(C)c(C=CC(C)=CCC=C(C)CCC=C(C)CCC=C(C)CCC=C(C)CCC=C(C)CCC=C(C)CCC=C(C)CCC=C(C)CCC=C(C)C)c(O)c1OC [euspeclibcmpd1853] | -0.0742
35 | NCCS(=O)(=O)O [euspeclibcmpd625] | -0.209
36 | NC(=O)c1cc[n+](C=C2CSC3C(NC(=O)C(c4ccccc4)S(=O)(=O)O)C(=O)N3C2C(=O)O)cc1 (configuration not stated) [euspeclibcmpd2133] | -0.143
37 | COC(=O)/C=C/c1cc(OC)c(OC)c(OC)c1 [euspeclibcmpd2136] | 0.7
38 | CC(NC(CCc1ccccc1)C(=O)O)C(=O)N1CCCC1C(=O)O (configuration not stated) [euspeclibcmpd609] | 0.185
39 | COC(=O)CCC(C)C1CCC2C3CC[C@@H]4C[C@H](O)CC[C@]4(C)C3C[C@H](O)[C@]12C (some centres not stated) [euspeclibcmpd1611] | -0.0244
40 | O=c1c(O)c(-c2ccccc2)oc2ccccc12 [euspeclibcmpd1679] | 1.3
41 | Cc1c[nH]c2ccccc12 [euspeclibcmpd1495] | 0.0463
42 | COC(=O)N=c1[nH]c2ccc(Sc3ccccc3)cc2[nH]1 [euspeclibcmpd371] | 2.82 (active)
43 | N=c1ccn(C2CSC(CO)O2)c(=O)[nH]1 (configuration not stated) [euspeclibcmpd613] | -0.762
44 | Nc1ccc(NC(=O)c2cc(Cl)ccc2O)c(Cl)c1 | 1.83
45 | COC(=O)C[C@H]1C(C)(C)C(=O)C2CC3=C(CC[C@]4(C)C3=CC(=O)O[C@H]4c3ccoc3)[C@@]1(C)C2=O [euspeclibcmpd1591] | 0.352
46 | COc1cc2c(cc1OC)C1C(=O)c3ccc4c(c3O[C@@H]1CO2)C=CC(C)(C)O4 (some centres not stated) [euspeclibcmpd1734] | 12.7 (active)
47 | CC(=O)OC=C1CSC2C(N)C(=O)N2C1C(=O)O (configuration not stated) [euspeclibcmpd1380] | -0.0231
48 | CCOC(=O)C(CCc1ccccc1)NC1CCc2ccccc2N(CC(=O)O)C1=O (configuration not stated) [euspeclibcmpd912] | 3.02 (active)

Row | Structure (SMILES) | Srxn1-GFP intensity median modified Z-score
49 | CC(=O)Oc1ccccc1C(=O)O [euspeclibcmpd28] | 61 (active)
50 | CC[C@H]1OC(=O)C(C)[C@@H](O[C@H]2C[C@@](C)(OC)[C@@H](O)[C@H](C)O2)[C@H](C)[C@@H](O[C@@H]2O[C@H](C)C[C@H](N(C)C)[C@H]2O)[C@](C)(O)C[C@@H](C)[C@@H]2N[C@@H](COCCOC)O[C@H]([C@H]2C)[C@]1(C)O (some centres not stated) [euspeclibcmpd652] | -0.125
51 | CC(C)(C)CC(C)(C)c1ccc(OCCOCC[N+](C)(C)Cc2ccccc2)cc1 [euspeclibcmpd33] | 9.81 (active)
52 | Cc1c(NS(=O)(=O)C(C)C)c(=O)n(-c2ccccc2)n1C | 1.19
53 | CCCCC/C=C/CCC(=O)N[C@H]1[C@H](Oc2c3cc4cc2Oc2ccc(cc2Cl)[C@@H](O[C@@H]2O[C@H](CO)[C@@H](O)[C@H](O)[C@H]2NC(C)=O)c2[nH]c(O)c(c5ccc(O)c(c5)c5c(OC6O[C@H](CO)[C@@H](O)[C@H](O)[C@@H]6O)cc(O)cc5c(=C(O)O)[nH]c2O)NC(=O)[C@@H]4NC(=O)[C@H]2NC(=O)C(Cc4ccc(c(Cl)c4)O3)NC(=O)[C@H](N)c3ccc(O)c(c3)Oc3cc(O)cc2c3)O[C@H](CO)[C@@H](O)[C@@H]1O (some centres not stated) [euspeclibcmpd852] | -0.162
54 | C[C@H](CCC(=O)O)[C@H]1CCC2C3C(=O)CC4CC(=O)CC[C@]4(C)C3CC(=O)[C@@]21C (some centres not stated) [euspeclibcmpd2057] | -0.197
55 | Oc1ccc(Cl)c2cccnc12 [euspeclibcmpd72] | -1.02
56 | COc1ccc(C(C)C(=O)c2ccc(O)cc2O)cc1 (configuration not stated) [euspeclibcmpd1599] | 3.33 (active)
57 | Oc1c(I)cc(Cl)c2cccnc12 | 1.31
58 | CC(C)(ON=C(C(=O)NC1C(=O)N2C(C(=O)O)=C(C[n+]3ccccc3)CSC12)c1csc(=N)[nH]1)C(=O)O (configuration not stated) [euspeclibcmpd603] | -0.205
59 | CC(C)(CO)C(=O)C(O)NCCC(=O)O (configuration not stated) [euspeclibcmpd2436] | 0.216
60 | O=C(c1ccc(COc2ccc(Cl)cc2)cc1)N1CCN(Cc2ccc3c(c2)OCO3)CC1 | 1.17
61 | N=c1[nH]c(=O)c2ncn(CCC(CO)CO)c2[nH]1 [euspeclibcmpd464] | 0.273
62 | CC(=O)OCC(OC(C)=O)C(OC(C)=O)C(OC(C)=O)C(OC(C)=O)C(COC(C)=O)OC(C)=O (configuration not stated) [euspeclibcmpd1364] | -0.434
63 | CC1(C)SC2C(NC(=O)[C@@H](NC(=O)N3CCNC3=O)c3ccccc3)C(=O)N2C1C(=O)O (some centres not stated) [euspeclibcmpd2116] | -0.415
64 | C=CC(C)(O)CCC=C(C)CCC=C(C)C (configuration not stated) [euspeclibcmpd2017] | -0.108
65 | COc1c(O)cccc1O [euspeclibcmpd1665] | 3.35 (active)
66 | CC[C@@H](CO)NCCN[C@@H](CC)CO [euspeclibcmpd120] | -0.816
67 | CC(=O)NC(CC(=O)NC(CCC(=O)O)C(=O)O)C(=O)O (stereo not drawn) [euspeclibcmpd1295] | -0.164
68 | C=C[C@@]1(C)CC(=O)[C@@]2(O)[C@](C)(O1)[C@@H](OC(C)=O)[C@@H](O)C1C(C)(C)CC[C@H](O)[C@@]12C (stereo partly drawn) [euspeclibcmpd604] | -1.15
69 | CC(C)c1ccc2c(c1)CCC1C(C)(C(N)=O)CCCC21C (configuration not stated) [euspeclibcmpd1367] | 15.1 (active)
70 | COc1cc(-c2coc3cc(O)c(OC)c(O)c3c2=O)cc(O)c1OC [euspeclibcmpd1394] | 1.24
71 | C=CCSCC(N)C(=O)O (configuration not stated) [euspeclibcmpd1339] | -0.44
72 | Nc1ccc(S(=O)(=O)Nc2ccc([N+](=O)[O-])cc2)cc1 | 1.07
